# Data: PubChem BioAssay (Tox21)
# Records with an inconclusive call do not appear. The source holds several records for some structures; these can differ, active in one and inactive in another. Values without a mark were called inactive. Active and inactive are the calls of the source. Unless noted, calls follow the shape of the full dose curve.
# Test: qHTS assay for small molecule agonists of the p53 signaling pathway (AID 651631); also: nearly all actives have a fitted effect of over 15% in size
# Settings: HCT-116 p53RE-bla reporter, beta-lactamase FRET ratio, 16 h; series mostly up to 73.3 µM; activation: at the top concentration
# Procedure, shortened: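 Beta-lactamase reporter activity under p53 response elements was quantified in HCT-116 cells by FRET fluorescence, following 16 h incubation with test compounds at 37 °C and 2 h substrate development at room temperature.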
# % is scaled to controls: 0 for no effect and ±100 for the full control effect.
Structure (SMILES),outcome,activation
CC(C)OC(=O)OCOP(=O)(CO[C@H](C)Cn1cnc2c(N)ncnc21)OCOC(=O)OC(C)C,inactive,–
C/C(CC(C)C)=N\O,–,-1.67%
C=CCCCC,–,-3.46% [at 95.1 µM]
C=C(C)[C@@H]1CC=C(C)CC1,–,-2.26%
CC(CO)(CO)CO,–,-3.65% [at 95.1 µM]
O=C1OCCO1,–,-1.93% [at 95.1 µM]
CC(=O)CC(=O)OC(C)(C)C,–,-1.11%
CC1OCCC1=O (stereo not drawn),–,-1.44%

# Test: qHTS assay for small molecules that induce genotoxicity in human embryonic kidney cells expressing luciferase-tagged ATAD5 (AID 651632; active = well fitted activation curve with a large enough effect in the repeat runs; also: nearly all actives have a fitted effect of over 15% in size)
# Settings: HEK293T ATAD5-luciferase induction, 16 h; series mostly up to 83.3 µM; activation: at the top concentration
# Procedure, shortened: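 Luminescence read-out: after 16 hr compound exposure at 37C, ATAD5-luciferase HEK293T cells received Amplite, 30 min RT, then CCD imaging. A rise in signal marks genotoxic stress.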
Structure (SMILES),activation,outcome
CC1CCc2c(N3CCC(O)CC3)c(F)cc3c(=O)c(C(=O)O)cn1c23 (stereo not drawn),1.19%,–
Cc1ccc(C(C)NC(=O)[C@@H](NC(=O)OC(C)C)C(C)C)cc1 (stereo partly drawn),-2.32%,–
CN(C)CC/C=C1/c2ccccc2COc2ccc(CC(=O)O)cc21,3.18%,–
Cc1cc(C)c(C(=O)O)c(C)c1,1.41%,–
CC1(C)[C@H]2CC[C@](C)(C2)[C@H]1O,-0.999% [at 95.3 µM],–
COS(=O)(=O)O,0.841%,–
CC1c2ccccc2CN1NC(=O)c1ccc(Cl)c(S(N)(=O)=O)c1 (stereo not drawn),1.74%,–
C=C(C)c1cccc(C(C)(C)N=C=O)c1,-3.38%,–
C=CCCCCCCCC,0.812% [at 95.3 µM],–
CC(C)=CCC[C@@](C)(O)[C@H]1CC=C(C)CC1,1.15%,–
CN(C)CCCCl,0.788% [at 95.3 µM],–
CCC(=O)c1c(O)cc(O)cc1O,-7.38%,–
Nc1nc(-c2ccccc2)c(Br)c(=O)[nH]1,-7.32%,–
CSc1cnccn1,-1.42%,–
O=C1c2ccccc2C(=O)c2cc(Cl)ccc21,2.88% [at 8.08 µM],–
CC(C)Nc1ccccc1,-2.93%,–
C[C@@H](O)C(=O)O,0.75% [at 95.3 µM],–

Structure (SMILES),activation,outcome
OC[C@@H](O)C(O)[C@@H](O)CO (stereo partly drawn),-0.522% [at 95.3 µM],–
O=C1CCCCO1,0.426%,–
CCCCOC(=O)[C@H](C)O,-0.258%,–
Cn1c(=O)c2[nH]c(Br)nc2n(C)c1=O,-4.04%,–
Cc1ccnc(N)c1,-1.06%,–
Cc1cccc(Cl)c1,0.839%,–
[O]=[Mo](=[O])=[O],1.92% [at 39.1 µM],–
CC1=NN(c2ccc(S(=O)(=O)O)cc2)C(=O)C1,0.802%,–
CC(C)OC(=O)OCOP(=O)(CO[C@H](C)Cn1cnc2c(N)ncnc21)OCOC(=O)OC(C)C,–,inactive
C/C(CC(C)C)=N\O,2.14%,–
C=CCCCC,-1.4% [at 95.3 µM],–
C=C(C)[C@@H]1CC=C(C)CC1,5.58%,–
CC(CO)(CO)CO,2.33% [at 95.3 µM],–
O=C1OCCO1,-1.2% [at 95.3 µM],–
CC(=O)CC(=O)OC(C)(C)C,0.483%,–
CC1OCCC1=O (stereo not drawn),2.67%,–

# Test: qHTS assay for small molecule agonists of the p53 signaling pathway - cell viability (AID 651633); also: nearly all actives have a fitted effect of over 30% in size
# Settings: p53RE-bla HCT-116 viability, ATP luminescence, 16 h; series mostly up to 83.3 µM; activity change, negative = cytotoxicity: at the top concentration
# Procedure, shortened: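 Viability counter-read: CellTiter-Glo luminescence (30 min, room temperature) in the same p53RE-bla plates. These plates had been exposed to compounds for 16 h at 37 C.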
Structure (SMILES),"activity change, negative = cytotoxicity",outcome
CC1CCc2c(N3CCC(O)CC3)c(F)cc3c(=O)c(C(=O)O)cn1c23 (stereo not drawn),11.8%,–
Cc1ccc(C(C)NC(=O)[C@@H](NC(=O)OC(C)C)C(C)C)cc1 (stereo partly drawn),7.72%,–
CN(C)CC/C=C1/c2ccccc2COc2ccc(CC(=O)O)cc21,-8.55%,–
Cc1cc(C)c(C(=O)O)c(C)c1,-12.1%,–
CC1(C)[C@H]2CC[C@](C)(C2)[C@H]1O,9.98% [at 95.3 µM],–
COS(=O)(=O)O,18.9%,–
CC1c2ccccc2CN1NC(=O)c1ccc(Cl)c(S(N)(=O)=O)c1 (stereo not drawn),9.07%,–
C=C(C)c1cccc(C(C)(C)N=C=O)c1,9.95%,–
C=CCCCCCCCC,22.6% [at 95.3 µM],–
O=S(=O)(O)c1ccc2c(N=Nc3ccc(S(=O)(=O)O)c4ccccc34)c(O)c(S(=O)(=O)O)cc2c1,–,inactive
CC(C)=CCC[C@@](C)(O)[C@H]1CC=C(C)CC1,12%,–
CN(C)CCCCl,-17.5% [at 95.3 µM],–
CCC(=O)c1c(O)cc(O)cc1O,13.3%,–
Nc1nc(-c2ccccc2)c(Br)c(=O)[nH]1,12.1%,–
CSc1cnccn1,4.7%,–
O=C1c2ccccc2C(=O)c2cc(Cl)ccc21,-10.5% [at 8.08 µM],–
CC(C)Nc1ccccc1,-9.14%,–

Structure (SMILES),"activity change, negative = cytotoxicity",outcome
C[C@@H](O)C(=O)O,14.3% [at 95.3 µM],–
OC[C@@H](O)C(O)[C@@H](O)CO (stereo partly drawn),9.53% [at 95.3 µM],–
O=C1CCCCO1,9.19%,–
CCCCOC(=O)[C@H](C)O,7.44%,–
Cn1c(=O)c2[nH]c(Br)nc2n(C)c1=O,-5.86%,–
Cc1ccnc(N)c1,16.3%,–
Cc1cccc(Cl)c1,9.46%,–
[O]=[Mo](=[O])=[O],-6.74% [at 39.1 µM],–
CC1=NN(c2ccc(S(=O)(=O)O)cc2)C(=O)C1,18.8%,–
CC(C)OC(=O)OCOP(=O)(CO[C@H](C)Cn1cnc2c(N)ncnc21)OCOC(=O)OC(C)C,–,inactive
C/C(CC(C)C)=N\O,-3.37%,–
C=CCCCC,-16.9% [at 95.3 µM],–
C=C(C)[C@@H]1CC=C(C)CC1,18.3%,–
CC(CO)(CO)CO,-15.9% [at 95.3 µM],–
O=C1OCCO1,-14.3% [at 95.3 µM],–
CC1OCCC1=O (stereo not drawn),7.52%,–

# Test: qHTS assay for small molecules that induce genotoxicity in human embryonic kidney cells expressing luciferase-tagged ATAD5 - cell viability (AID 651634); also: nearly all actives have a fitted effect of over 25% in size; also: potency is read from the fitted curve at half-maximal effect
# Settings: HEK293T ATAD5-luc cells viability, CellTiter-Fluor, 15.5 h; series mostly up to 83.3 µM; activity, negative = cytotoxicity: at the top concentration
# Procedure, shortened: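 HEK293T ATAD5-luc cells, 2,000/well; compound 15.5 hr, 37C/5% CO2; CellTiter-Fluor 30 min, 37C; fluorescence read.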
Structure (SMILES),"activity, negative = cytotoxicity",Potency
CN(C)CC/C=C1/c2ccccc2COc2ccc(CC(=O)O)cc21,12.5%,–
Cc1cc(C)c(C(=O)O)c(C)c1,12.5%,–
CC1(C)[C@H]2CC[C@](C)(C2)[C@H]1O,12.3% [at 95.3 µM],–
CC1c2ccccc2CN1NC(=O)c1ccc(Cl)c(S(N)(=O)=O)c1 (stereo not drawn),10.6%,–
O=S(=O)(O)c1ccc2c(N=Nc3ccc(S(=O)(=O)O)c4ccccc34)c(O)c(S(=O)(=O)O)cc2c1,-17.7% [at 8.08 µM],13.3 µM (active)
CC(C)=CCC[C@@](C)(O)[C@H]1CC=C(C)CC1,8.5%,–
CN(C)CCCCl,15.3% [at 95.3 µM],–
CSc1cnccn1,6.65%,–
O=C1c2ccccc2C(=O)c2cc(Cl)ccc21,10.7% [at 8.08 µM],–
OC[C@@H](O)C(O)[C@@H](O)CO (stereo partly drawn),5.22% [at 95.3 µM],–
O=C1CCCCO1,3.84%,–
Cc1ccnc(N)c1,16.4%,–
Cc1cccc(Cl)c1,8.99%,–
CC(C)OC(=O)OCOP(=O)(CO[C@H](C)Cn1cnc2c(N)ncnc21)OCOC(=O)OC(C)C,–,inactive
C=C(C)[C@@H]1CC=C(C)CC1,4.5%,–
CC(CO)(CO)CO,1.85% [at 95.3 µM],–
CC(=O)CC(=O)OC(C)(C)C,-6.23%,–
CC1OCCC1=O (stereo not drawn),9.34%,–
